Sm TGR inh – qHTS Assay for the Inhibitors of Schistosoma Mansoni Peroxiredoxins. hit rate 3% among 360,000. purified TGR, DTNB reduction, TNB absorbance 405 nm. Potency, µM (highest dose often 114 µM), for inactives: top-dose activity change, negative = inhibition, hits mostly inhibitors. AID 485364, 2010. Schistosoma mansoni thioredoxin glutathione reductase (TGR), Q962Y6; note: nearly all actives have a fitted effect of over 60% in size
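First, TGR (20 nM dispensed) and NADPH were mixed with compound. Second, a 15 min room-temperature incubation followed. Third, further NADPH and then DTNB were added to start the reaction. Finally, TNB absorbance was monitored kinetically.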
AmpC detergent – qHTS Inhibitors of AmpC Beta-Lactamase (assay with detergent). P00811. Potency, µM (highest dose often 114 µM), without a hit: at the top dose activity change, negative = inhibition, usual class: inhibitors. AmpC hydrolysis of nitrocefin, absorbance 480 nm, 0.01% Triton. hit rate 0.041% among 370,000;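 note: 0% = no-compound wells and -100% = no-enzyme wells; nearly all actives have a fitted effect of over 25% in size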
Target sequence (P00811 whole entry, looked up): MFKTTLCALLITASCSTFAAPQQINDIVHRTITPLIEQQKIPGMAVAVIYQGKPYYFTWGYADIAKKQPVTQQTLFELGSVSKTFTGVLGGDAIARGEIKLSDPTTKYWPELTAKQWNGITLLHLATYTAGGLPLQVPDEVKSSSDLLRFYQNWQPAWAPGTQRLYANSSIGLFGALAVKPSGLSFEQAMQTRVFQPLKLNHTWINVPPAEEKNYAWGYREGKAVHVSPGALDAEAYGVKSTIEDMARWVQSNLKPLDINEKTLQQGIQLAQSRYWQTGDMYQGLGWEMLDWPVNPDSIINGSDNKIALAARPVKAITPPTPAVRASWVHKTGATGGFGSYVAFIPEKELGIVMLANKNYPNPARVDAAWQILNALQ
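AmpC (5.3 nM in the dispensed reagent) in 20 mM phosphate pH 7.0 with 0.01% (detergent screen) or 0.0001% Triton X-100 was preincubated with compounds for 15 min at room temperature. Nitrocefin was then added from an 800 uM solution, and hydrolysis was followed at 480 nm.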
AmpC no deterg – qHTS Inhibitors of AmpC Beta-Lactamase (assay without detergent); AID 485341, 2010; P00811; Potency, µM (doses to about 57.1 µM), for inactives: top-dose activity change, negative = inhibition, actives largely listed as inhibitors; AmpC nitrocefin hydrolysis, absorbance 480 nm, 0.0001% Triton; hit rate 0.52% among 330,000;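 note: plate controls were no compound for no effect and no enzyme for full effect; nearly all actives have a fitted effect of over 20% in size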
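20 mM phosphate pH 7.0 + 0.01% (detergent screen) or 0.0001% Triton X-100; 5.3 nM AmpC reagent; cpd preinc 15 min RT; nitrocefin (800 uM stock) to start; A480 q20 s × 4 min; Activity was normalised to no-enzyme and no-compound control wells.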
FBPA Giardia inh – qHTS Assay for Inhibitors of Fructose-1,6-bisphosphate Aldolase from Giardia Lamblia; Potency, µM (top dose mostly 59.6 µM), for the others: at the top dose activity, negative = inhibition, actives largely listed as inhibitors; hit rate 0.71% among 290,000; AID 2451, 2010; purified Giardia FBPA; note: nearly all actives have a fitted effect of over 55% in size
Target sequence (A8B2U2 whole entry, looked up): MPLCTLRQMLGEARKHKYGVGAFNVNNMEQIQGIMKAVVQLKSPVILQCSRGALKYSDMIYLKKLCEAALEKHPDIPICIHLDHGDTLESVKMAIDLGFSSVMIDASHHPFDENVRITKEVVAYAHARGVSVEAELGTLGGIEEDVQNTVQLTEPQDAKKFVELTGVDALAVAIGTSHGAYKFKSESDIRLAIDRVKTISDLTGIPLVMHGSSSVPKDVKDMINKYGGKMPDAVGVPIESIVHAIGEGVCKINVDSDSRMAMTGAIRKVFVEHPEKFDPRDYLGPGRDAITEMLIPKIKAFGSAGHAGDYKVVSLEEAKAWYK
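40 nM FBPA preincubated 10 min at RT with compound (up to 57.5 uM final), then substrate plus GAPDH/TPI/NAD/arsenate coupling and diaphorase/resazurin added. Fluorescence read after 20 min at RT, 525/598 nm.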
* marks the source's active call; other numbers are inactive results; ? = inconclusive; nt = not tested or not shown; ! = not confirmed by another sample. Sampled rows, rich in hits. Any-hit rate of the full collection: about 3.6%. Calls come from the whole dose curve; as a rule, active = well fitted curve in the direction sought with a large enough effect; inconclusive = small, poorly fitted or top-dose-only effect, or another doubt; inactive = no such curve, though single readings can be large; an effect the other way counts as inactive or inconclusive. Unless noted, % is set by controls: 0 for no effect and ±100 for the full control effect; potency is the fitted concentration of half-maximal effect.

SMILES	Sm TGR inh	AmpC detergent	AmpC no deterg	FBPA Giardia inh
COC(=O)C1=NN(N=O)C2(CC(=O)N(c3cc(C)cc(C)c3)C2=O)C1 (configuration not stated)	25µM*	2%	-32%	-17%
O=C(Cn1c(-c2cccs2)cc2ccccc21)NCCCN1CCN(c2cccc(Cl)c2)CC1	?	4%	nt	nt
COc1ccc(OC)c(N(C)S(=O)(=O)c2ccc3c(c2)NC(=O)CC(=O)N3)c1	-7%	7%	nt	nt
CC1c2cccn2CCN1S(=O)(=O)c1ccc(F)cc1 (configuration not stated)	?	-3%	-14%	nt
CCOc1ccc(N2C(=O)NC(=O)/C(=C\c3cc(OC)c(OC)cc3[N+](=O)[O-])C2=O)cc1	?	1%	-29%	?
Cc1ccc(Sc2cc(C(=O)NCCCN(C)C)c3ccccc3n2)cc1	40µM*	-5%	94%	11%
O=C(CSc1nnc(-c2ccc(Cl)cc2)n1Cc1ccco1)Nc1ccc2c(c1)OCCO2	25µM*	-17%	-31%	3%
CS(=O)(=O)c1ccc(C(=O)OC2CCOC2=O)cc1[N+](=O)[O-] (configuration not stated)	2.8µM*	-6%	-19%	nt
CNC(C)Cc1ccccc1Sc1ccc(O)cc1 (configuration not stated)	1%	?	-18%	1%
NCCc1c[nH]c2ccccc12	-15%	-9%	-32%	1%
COc1cc(CN2CCCCCC2)c([N+](=O)[O-])cc1OC	-2%	-8%	-8%	?
Cc1cccc(-c2c3c(=O)n(C)c(=O)n(C)c3cn2CC2CCCO2)c1 (configuration not stated)	35µM*	-2%	-12%	0%
CCCN(CCC)C(=O)c1c[nH]c2ccc(S(=O)(=O)N(C)c3ccc(OCC)cc3)cc2c1=O	1%	8%	nt	nt
COC(=O)C(N)CCCN=C(N)N[N+](=O)[O-] (configuration not stated)	nt	nt	nt	-2%
COc1ccccc1C(=O)Nc1ccc(-c2nnn(CC(=O)NCc3ccco3)n2)cc1	1%	?	3%	5%
Cc1[nH]c2ccccc2c1C(=O)CN1CCC2(CC1)OCCO2	45µM*	3%	-22%	-17%
COc1cccc(CN2CCN(c3nc4nonc4nc3NC3CC3)CC2)c1	nt	-12%	15%	-9%
N#CC1=C2SCN(Cc3ccco3)CN2C(=O)CC1c1c(F)cccc1Cl (configuration not stated)	45µM*	-10%	-30%	?
CCN(CC(=O)NC1CCCC1)S(=O)(=O)c1ccc(F)cc1	-1%	4%	-5%	11%
COc1ccc(S(=O)(=O)CCC(=O)NCCc2ccc(S(N)(=O)=O)cc2)cc1	40µM*	3%	-16%	10%
CCOC(=O)C(C(C)=O)c1c(Br)c(O)c(O)c2c(C(=O)c3ccc(C)cc3)coc12 (configuration not stated)	4.5µM*	-6%	-46%	?
O=C(CSc1nc2sc3c(c2c(=O)n1-c1ccccc1)CCCC3)N/N=C/c1ccccc1C(=O)O	1%	-14%	-26%	0%
NCCc1cc(O)c(O)cc1O	nt	nt	nt	5.6µM*
N#CC1CC(c2ccccc2)Nc2cc(Cl)ccc2N1 (configuration not stated)	-22%	?	11µM*	17%
COC(=O)c1ccc(/C=N/NC(=O)CC(=O)NCc2cccnc2)cc1	19%	6%	-18%	4%
SMILES	Sm TGR inh	AmpC detergent	AmpC no deterg	FBPA Giardia inh
C/C=C/C(=O)OCC(=O)Nc1ccc(C)c(S(=O)(=O)N(C)C)c1	45µM*	2%	-9%	0%
O=C(NCc1ccc(Cl)cc1)c1n[nH]c([N+](=O)[O-])c1Cl	nt	-11%	-21%	-8%
Cc1cc(C)c(Cn2c(C)c(CNCc3ccccc3C)c(C(=O)O)c2C)c(C)c1	-22%	18%	nt	nt
Cc1cccc(N2CCN(S(=O)(=O)c3cc(C(=O)Nc4ccccc4Cl)ccc3F)CC2)c1C	0%	3%	nt	nt
N.N.O=C(O)C1(C(=O)O)CCC1.[Pt]	nt	nt	nt	18µM*!
CC(C)N1CCC(N2CCN(Cc3ccc(-c4ccc(Cl)cc4)o3)CC2CCO)CC1 (configuration not stated)	13µM*	4%	44%	3%
CCC(Oc1ccccc1)C(=O)Nc1ccc(O)c(-c2nc3cc(C)ccc3o2)c1 (configuration not stated)	9%	14%	nt	nt
CCOC(=O)c1sc2nc(CSc3ccccc3)nc(N3CCC(C(N)=O)CC3)c2c1C	-1%	1%	121%	-15%
CCCCC[C@H](O)/C=C/C=C\C=C\[C@@H](O)C/C=C\CCCC(=O)O	nt	nt	nt	3%
Cn1c2ccccc2c(=O)c2cc(C#Cc3ccccn3)ccc21	20µM*	?	-38%	-5%
Cc1ncc(C[n+]2csc(C)c2C)c(N)n1	25µM*	-3%	-4%	-12%
CC(C)CCCC(C)CCCC(C)CCCC(C)C(=O)O (configuration not stated)	nt	nt	nt	23%
O=C(CSc1oc(-c2ccco2)nc1S(=O)(=O)c1ccc(F)cc1)NCC1CCCO1 (configuration not stated)	0%	-1%	-1%	7%
COc1ccc(NC(C)=O)cc1S(=O)(=O)N1CCn2cccc2C1C (configuration not stated)	25µM*	-2%	27%	nt
CC1CCN(C(=O)C(C)NCc2ccc(F)cc2)CC1 (configuration not stated)	-9%	?	-9%	?
CC1=C(C(N)=O)C(c2ccc(C)o2)C(C(N)=O)=C(C)N1	45µM*	0%	-10%	-10%
CCN(CC)c1ccc(N=Cc2ccc([N+](=O)[O-])o2)cc1	35µM*	-12%	-40%	?
O=C(NCCc1ccccc1)/C(=C/c1ccco1)c1ccccc1	13µM*	-16%	-26%	?
O=C(CSc1nc2c([nH]c3ccccc32)c(=O)n1-c1ccc(Cl)cc1)N1CCOCC1	5%	8%	nt	nt
CC(=Nc1ccc(C)cc1)c1sc2ccccc2c1O	5%	1%	7.9µM*	1%
CCCOc1ccc(C(=O)c2ccccc2C(=O)OC2CCOC2=O)cc1OCCC (configuration not stated)	0%	?	38%	nt
CCN(CC)CCNC(=O)CCn1c(=O)c2cccn2c2cccnc21	7%	-10%	nt	nt
CNC(=S)N(CCCO)Cc1cc2cc3c(cc2[nH]c1=O)OCO3	-19%	5%	-15%	-8%
CCCn1c2ccccc2c2cnn(CC(=O)NC3CCCCC3)c(=O)c21	-4%	-2%	12%	nt
S=C(Nc1ccc(CN2CCCCC2)cc1)Nc1cccc(Cl)c1Cl	25µM*	?	-10%	-29%
Cc1cccc(-c2cc(NC(=O)COc3ccccc3F)n(-c3ccccc3)n2)c1	7%	20%	nt	nt

Compound activity (PubChem)
